The values below come from PubChem BioAssay (NCATS).

Several values for one entry are separate records, joined by “and”; a condition that tells them apart may be missing. Identical values can stand only once. Inconclusive results are not listed. Entries that show only a call come without a potency. A number with no mark means an inactive call. Activity calls are given as the source filed them. Unless noted, the call rests on the fitted dose curve; in most records, active means well fitted curve in the direction sought with a large enough effect; inconclusive means small, poorly fitted or top-dose-only effect, or another doubt; inactive means no such curve, though single readings can be large; an effect the other way counts as inactive or inconclusive.

For assay [1], the target named is phosphoglycerate mutase (Leishmania major) (UniProt Q4Q090). Briefly: qHTS Validation Assay to Find Inhibitors of Phosphoglycerate Mutase (AID 504548).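 Further: end-point luminescence from Kinase-GloPlus after the PGAM reaction; series mostly up to about 58 µM.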 The gist of the method: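 L. major PGAM (1.25nM final) was added to substrate buffer and pinned compound, incubated 45 minutes at room temperature, then Kinase-GloPlus added; luminescence read after 10 minutes. Buffer: 100 mM TEA pH 7.6, 5 mM MgCl2, 0.01% Tween-20.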
phosphoglycerate mutase (Leishmania major), sequence (Q4Q090 1-553): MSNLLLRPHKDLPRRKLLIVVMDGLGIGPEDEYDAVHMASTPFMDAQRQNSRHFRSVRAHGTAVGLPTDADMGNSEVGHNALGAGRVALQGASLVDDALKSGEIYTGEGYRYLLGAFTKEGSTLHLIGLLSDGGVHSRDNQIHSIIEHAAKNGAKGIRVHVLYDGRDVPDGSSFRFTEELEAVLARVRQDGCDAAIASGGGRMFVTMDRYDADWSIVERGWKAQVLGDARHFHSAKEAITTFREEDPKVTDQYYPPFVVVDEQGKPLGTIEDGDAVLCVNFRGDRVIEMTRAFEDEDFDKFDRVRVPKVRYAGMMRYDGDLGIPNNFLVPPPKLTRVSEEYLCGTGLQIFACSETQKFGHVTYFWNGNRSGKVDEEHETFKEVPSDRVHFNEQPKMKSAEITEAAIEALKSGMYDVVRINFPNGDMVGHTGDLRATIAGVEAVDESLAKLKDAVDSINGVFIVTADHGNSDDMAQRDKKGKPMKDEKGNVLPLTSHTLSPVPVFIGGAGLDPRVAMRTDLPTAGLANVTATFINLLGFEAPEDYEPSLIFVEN
On the technique in general: Quantitative high-throughput screening tests each substance at several concentrations.

Assay [2] is described as follows: qHTS for Inhibitors of ATXN expression: Validation of Cytotoxic Assay (AID 588349). Further: potency means the concentration at half of the fitted maximal effect. The method, boiled down:
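Titrated compounds are added to cultured HEK293 cells, which are then held at 37 degrees C for 72 hr; loss of intracellular ATP, measured with CellTiter Glo, indicates toxicity.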

Assay [3] addresses Ubiquitin carboxyl-terminal hydrolase 1 (Homo sapiens) (UniProt O94782). Briefly: Inhibitors of USP1/UAF1: Pilot qHTS (AID 504865).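 Further: rhodamine fluorescence freed from ubiquitin-rhodamine substrate followed over time; top concentration of the series differs between compounds; nearly all actives have a fitted effect of over 35% in size.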 The method, boiled down:
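In 50mM HEPES pH 7.8 containing 0.5mM EDTA, 1mM TCEP, 0.1 mg/ml BSA and 0.01% Tween-20, 1nM USP1/UAF1 is exposed to compound for 15 min, then Ub-Rho (150nM final) is added and fluorescence is read over time.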

A short description of assay [4]: qHTS for Inhibitors of ATXN expression: Validation (AID 588378). Further: series mostly up to about 57 µM; nearly all actives have a fitted effect of over 75% in size. The gist of the method:
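Compounds were pinned onto attached HEK293 cells carrying an ATXN2-firefly luciferase construct and incubated 24 hrs at 37 degrees C. Each well then received a fluorescent viability reagent followed by luciferase substrate for end-point luminescence.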

The target of assay [5] is Estrogen receptor (Homo sapiens) (UniProt P03372). Briefly: qHTS assay for small molecule antagonists of estrogen receptor alpha signaling (AID 588513; active means well fitted curve in the direction sought with a large enough effect in the signal ratio, with a control signal flat, not every such curve was filed as active; the % refers to the signal ratio). From the text:
NIH Chemical Genomics Center [NCGC]
U.S. Environmental Protection Agency [EPA]
National Institutes of Environmental Health Sciences [NIEHS]
National Toxicology Program [NTP]
Estrogen receptor alpha (ER-alpha) is an important member of nuclear hormone receptors. ER-alpha plays important role in breast cancer as well as in other women's health issues. The majority of breast cancers is estrogen receptor (ER) positive and depends on estrogen for growth. There is also growing concern for some of environmental chemicals which may contribute the increasing the incidence of breast cancer. Therefore, it is important to understand the effect of environmental chemicals in ER-alpha signaling pathway.
NCGC Assay Protocol Summary
Using a beta-lactamase reporter-gene under control of the ER response element, a cell-based assay [ER-alpha-UAS-bla GripTiteTM cell-Based Assay from Invitrogen] was used to measure ER-alpha signaling pathway in antagonist mode. ER-alpha-UAS-bla-GripTite HEK 293 cells were used with assay medium containing 2% charcoal/dextran treated FBS, 0.1 mM NEAA and 1 mM sodium pyruvate. Cells were cultured in this assay medium overnight in the flasks before the assay. The assay was performed in clear bottom black Greiner 1536-well plates. 17-beta-estradiol was used as a positive control in the screen. Library compounds were measured for their ability to inhibit the reporter gene activity. Compounds were screened in a titration series in 1536-well format. […] Data was normalized relative to 17-beta-estradiol control (0.5nM, 100%), and DMSO only wells (basal, 0%). Concentration-response titration points for each compound were fitted to the Hill equation yielding concentrations of half-maximal inhibition (IC50) and maximal response (efficacy) values.
qHTS protocol for ER-alpha beta-lactamase assay in antagonist mode
[Step] [Parameter] [Value] [Description]
1. Reagent; 5 uL; 5000 cells/well
2. Incubation; 37 C for 4 hrs
- Dose response, Start 38uM, 1:2 dilutions with duplicates
- Two columns with 38 and 19uM (final) concentration.
5. Agonist (Stimulator); 1uL; 17-beta-estradiol at 0.5nM (final) concentration
6. Incubation; 37 C for 18 hrs
7. Detection reagent; 1 uL of CCF4-dye
8. Incubation; RT for 2 hrs
9. Detection; Fluorescence; Envision plate reader or Acumen plate reader

In assay [6] the target is Glucocorticoid receptor (Homo sapiens) (UniProt P04150). Briefly: qHTS assay for small molecule agonists of glucocorticoid receptor signaling (AID 588532; active means well fitted curve in the direction sought with a large enough effect in the signal ratio, with a control signal flat; the % refers to the signal ratio). The conditions noted are these: HeLa MMTV-bla, beta-lactamase ratio, agonist, 18 h; stronger effect = higher value; percent of dexamethasone control, DMSO zero. The gist of the method:
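MMTV-bla HeLa, beta-lactamase reporter; medium with 1% charcoal/dextran-stripped FBS; cpds up to 92 uM, 18 h, 37 C; CCF4 readout 460/530 nm; Hill fit → EC50, efficacy vs 0.1 uM dexamethasone = 100%.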

In assay [7] the target is Estrogen receptor (Homo sapiens) (UniProt P03372). Briefly: qHTS assay for small molecule agonists of estrogen receptor alpha signaling (AID 588514; calls by dose curve; further: nearly all actives have a fitted effect of over 70% in size). The gist of the method:
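Efficacy is expressed against 20 nM 17-beta-estradiol (100%) and DMSO basal (0%); EC50 from Hill equation. Assay: beta-lactamase reporter in ER-alpha-UAS-bla HEK 293 cells, 18 h compound incubation, CCF4 detection.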

Glucocorticoid receptor (Homo sapiens), sequence (P04150 whole entry, looked up): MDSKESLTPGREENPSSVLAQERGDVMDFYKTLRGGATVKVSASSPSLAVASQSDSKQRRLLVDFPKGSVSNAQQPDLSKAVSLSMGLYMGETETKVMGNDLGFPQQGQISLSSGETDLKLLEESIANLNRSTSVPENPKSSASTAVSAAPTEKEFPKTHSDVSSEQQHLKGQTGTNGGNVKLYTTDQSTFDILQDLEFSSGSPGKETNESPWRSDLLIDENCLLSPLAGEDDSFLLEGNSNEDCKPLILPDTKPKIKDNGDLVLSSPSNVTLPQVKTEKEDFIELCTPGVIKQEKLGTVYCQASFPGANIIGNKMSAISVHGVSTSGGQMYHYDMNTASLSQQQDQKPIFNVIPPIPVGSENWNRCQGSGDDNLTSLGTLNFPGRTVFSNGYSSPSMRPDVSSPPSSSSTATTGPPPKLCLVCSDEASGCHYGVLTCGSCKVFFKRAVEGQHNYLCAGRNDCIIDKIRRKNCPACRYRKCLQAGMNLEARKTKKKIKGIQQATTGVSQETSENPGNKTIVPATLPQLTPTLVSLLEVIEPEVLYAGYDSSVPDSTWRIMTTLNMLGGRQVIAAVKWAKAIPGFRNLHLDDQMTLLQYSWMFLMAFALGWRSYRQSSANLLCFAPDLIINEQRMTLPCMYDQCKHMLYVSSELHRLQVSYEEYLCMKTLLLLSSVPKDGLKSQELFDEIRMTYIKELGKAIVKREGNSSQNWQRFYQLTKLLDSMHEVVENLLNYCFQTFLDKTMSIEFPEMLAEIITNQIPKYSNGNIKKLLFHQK
Ubiquitin carboxyl-terminal hydrolase 1 (Homo sapiens), sequence (O94782 whole entry, looked up): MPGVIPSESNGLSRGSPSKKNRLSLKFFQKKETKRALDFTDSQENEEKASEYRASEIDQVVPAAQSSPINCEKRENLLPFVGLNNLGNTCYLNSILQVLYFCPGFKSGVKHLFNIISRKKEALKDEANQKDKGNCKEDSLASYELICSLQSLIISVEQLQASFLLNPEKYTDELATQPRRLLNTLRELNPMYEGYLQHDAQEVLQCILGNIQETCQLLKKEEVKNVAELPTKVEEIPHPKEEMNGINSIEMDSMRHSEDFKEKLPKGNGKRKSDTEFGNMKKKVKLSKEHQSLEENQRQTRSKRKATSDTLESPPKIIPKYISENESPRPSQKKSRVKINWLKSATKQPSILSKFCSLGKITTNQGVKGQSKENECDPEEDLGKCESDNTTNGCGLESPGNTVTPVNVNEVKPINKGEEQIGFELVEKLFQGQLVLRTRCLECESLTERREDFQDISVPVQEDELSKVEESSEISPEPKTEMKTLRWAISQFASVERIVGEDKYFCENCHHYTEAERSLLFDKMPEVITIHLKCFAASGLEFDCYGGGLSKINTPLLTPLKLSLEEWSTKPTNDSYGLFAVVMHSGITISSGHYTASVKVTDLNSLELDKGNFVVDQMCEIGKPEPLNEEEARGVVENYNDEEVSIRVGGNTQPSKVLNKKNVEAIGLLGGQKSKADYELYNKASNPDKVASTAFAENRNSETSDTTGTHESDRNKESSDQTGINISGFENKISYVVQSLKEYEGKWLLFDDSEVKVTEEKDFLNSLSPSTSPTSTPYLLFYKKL
Estrogen receptor (Homo sapiens), sequence (P03372 whole entry, looked up): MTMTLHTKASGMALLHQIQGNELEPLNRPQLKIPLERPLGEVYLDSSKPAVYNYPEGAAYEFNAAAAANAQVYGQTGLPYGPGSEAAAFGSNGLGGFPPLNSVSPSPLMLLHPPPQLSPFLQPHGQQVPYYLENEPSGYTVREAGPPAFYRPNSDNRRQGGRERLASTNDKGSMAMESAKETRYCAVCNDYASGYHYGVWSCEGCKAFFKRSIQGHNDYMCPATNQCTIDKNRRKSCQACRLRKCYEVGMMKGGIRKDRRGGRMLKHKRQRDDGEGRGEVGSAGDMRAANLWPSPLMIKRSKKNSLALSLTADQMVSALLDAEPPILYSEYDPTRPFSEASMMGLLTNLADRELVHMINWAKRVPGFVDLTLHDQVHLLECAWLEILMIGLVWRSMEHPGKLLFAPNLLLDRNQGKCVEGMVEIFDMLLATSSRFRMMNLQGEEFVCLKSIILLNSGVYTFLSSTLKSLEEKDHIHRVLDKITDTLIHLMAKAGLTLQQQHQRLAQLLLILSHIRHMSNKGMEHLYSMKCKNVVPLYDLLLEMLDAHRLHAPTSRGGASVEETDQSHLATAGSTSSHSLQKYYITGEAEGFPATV

Turning to `CN1CCN(CCCN2c3ccccc3Sc3ccc(C(F)(F)F)cc32)CC1`, in assay [1], the call was inactive. For the same molecule, in assay [2], the Potency is 28.2 µM (active).
As for `CNC[C@H](O)c1cccc(O)c1`, the call in assay [1] and in assay [4] was inactive. In addition, the Potency entry in assay [3] and in assay [2] was “inactive” throughout.
For the molecule `Cc1oncc1C(=O)Nc1ccc(C(F)(F)F)cc1`, the outcome in assay [1] and in assay [4] was inactive. For the same molecule, in assay [2], the Potency result is “inactive”.
On to `CC(C)NCC(O)COc1ccc(COCCOC(C)C)cc1` (centres undefined), for which the molecule was called inactive in assay [1] and in assay [4]. For the same molecule, the Potency result in assay [2] was “inactive”.
On to `Nc1ccc(S(=O)(=O)Nc2ccnn2-c2ccccc2)cc1`, for which the molecule was called inactive in assay [1] and in assay [4]. Besides, the Potency entry in assay [2] was “inactive”.
For `CCOC(=O)C1=C[C@]2(CC)CCCN3CCc4c(n1c1ccccc41)[C@@H]32`, the molecule was called inactive in assay [1] and in assay [4]. In addition, the Potency entry in assay [2] was “inactive”.
As for `NCCCC(N)(C(=O)O)C(F)F` (centres undefined), the result in assay [1] and in assay [4] was inactive. Moreover, the Potency result in assay [3] and in assay [2] was “inactive” throughout.
Consider `CC(C[N+](C)(C)C)OC(N)=O` (centres undefined), for which the call in assay [1] and in assay [4] was inactive. The Potency entry in assay [2] was “inactive”.
As to `N[C@@H]1CONC1=O`, the outcome in assay [1] and in assay [4] was inactive. Also, the Potency result in assay [2] is “inactive”.
In the case of `Cc1ccccc1C(OCCN(C)C)c1ccccc1` (centres undefined), the call in assay [1] and in assay [4] was inactive. For the same molecule, the Potency entry in assay [3], in assay [2] and in assay [5] was “inactive” throughout. In addition, the activation in assay [6] is 2.67%.
In the case of `O=C(Nc1nc2ccccc2n1CCN1CCOCC1)c1cccc([N+](=O)[O-])c1`, the result in assay [1] and in assay [4] was inactive. For the same molecule, the Potency result in assay [3] and in assay [2] was “inactive” each time.
On to `NS(=O)(=O)c1cc2c(cc1Cl)NC=NS2(=O)=O`, for which the outcome in assay [1], in assay [4] and in assay [7] was inactive. Further, the Potency entry in assay [3], in assay [2] and in assay [5] was “inactive” throughout.
In the case of `O=c1n(CCCN2CCN(c3cccc(Cl)c3)CC2)nc2ccccn12`, the call in assay [1] and in assay [4] was inactive. Further, the Potency result in assay [3] and in assay [2] was “inactive” throughout.
In the case of `NC(=O)c1cnccn1`, the result in assay [1], in assay [4] and in assay [7] was inactive. For the same molecule, the Potency entry in assay [2] and in assay [5] was “inactive” throughout. Further, in assay [6], the activation was -2.74% and -4.57%.
